Screening results deposited in PubChem BioAssay by Buhrlage Lab, Dana-Farber Cancer Institute and Novartis Institutes for BioMedical Research (Cambridge, Mass).
USP30 block: human USP30 deubiquitinase inhibition; purified USP30, Ub-rhodamine cleavage fluorescence; inhibition, % at 25 µM; 5.3% of 47,000 active; AID 1645860
Target sequence (Q70CQ3 whole entry, looked up): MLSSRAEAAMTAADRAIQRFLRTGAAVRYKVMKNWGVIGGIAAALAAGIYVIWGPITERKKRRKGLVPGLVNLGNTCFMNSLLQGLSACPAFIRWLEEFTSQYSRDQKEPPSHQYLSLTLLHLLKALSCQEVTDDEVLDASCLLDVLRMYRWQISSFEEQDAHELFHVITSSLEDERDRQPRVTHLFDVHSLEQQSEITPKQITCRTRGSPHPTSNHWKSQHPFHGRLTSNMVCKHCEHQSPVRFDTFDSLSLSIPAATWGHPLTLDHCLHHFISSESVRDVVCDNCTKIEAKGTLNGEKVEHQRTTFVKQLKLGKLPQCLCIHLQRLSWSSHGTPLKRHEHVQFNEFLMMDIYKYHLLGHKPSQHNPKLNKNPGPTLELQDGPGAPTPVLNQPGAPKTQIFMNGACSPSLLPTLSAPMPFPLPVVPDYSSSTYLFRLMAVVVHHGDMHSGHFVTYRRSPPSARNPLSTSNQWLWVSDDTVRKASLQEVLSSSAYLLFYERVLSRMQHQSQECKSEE
USP28 block: human USP28 deubiquitinase inhibition; Q96RU2; purified USP28, Ub-rhodamine cleavage fluorescence, 30 min; inhibition, % at 25 µM; 3% of 47,000 active
Of the large screens only hits and unclear results are named; the others gave an inactive call. Only some compounds are listed: those with a hit (about 7% of all), similar ones and a draw of the others. No stated cut-off is given here; in the data, active means inhibition above about 30%; inactive means the rest.

O=c1c2ccccc2n(Cc2ccccc2)c(=O)n1Cc1nc(-c2ccccc2)no1	USP30 block 30.1
Cc1cc(C)n(-c2ccnc(N3CCC(C(=O)NC4CCCC4)CC3)n2)n1	none
Cc1ccc(CNC(=O)c2ccc3noc(-c4ccc(F)cc4)c3c2)cc1	none
Cc1cc(-c2ccccc2)n2nc(-c3sccc3-n3c(C)ccc3C)cc2n1	none
Cc1noc(C2CN(C(=O)/C=C/c3ccc4c(c3)OCO4)C2)n1	USP30 block 33
CCC1(c2ccccc2)NC(=O)N(CC(=O)N(C)Cc2ccccc2)C1=O (stereo not given)	none
C[C@@H]1CC[C@H]2C(C)(C)[C@H](O)CC[C@]2(C)[C@@]12Cc1c(O)cc3c(c1O2)CNC3=O	none
COc1ccc(/C(C#N)=C/c2cn[nH]c2)cc1	none
Cc1ccc(C(=O)Nc2cc3c4c(c2)C(C)C(=O)N4CCC3)cc1 (stereo not given)	none
CN(C)C(=O)C1CCN(c2nc3ccc(-c4cccnc4)nc3s2)CC1	none
COc1ccc2c(c1)c(=O)c(S(=O)(=O)c1ccccc1)cn2Cc1cccc(C)c1	USP30 block 32
COc1ccc(C(CNC(=O)COc2ccccc2Cl)N2CCCC2)cc1 (stereo not given)	none
FC(F)(F)c1cccc(CSc2ccc3nnc(-c4ccccn4)n3n2)c1	USP30 block 32.4, USP28 block 77.6
COc1ccc(N2CCN(c3ncnc4sc(C(=O)Nc5ccc(Oc6ccccc6)cc5)c(C)c34)CC2)cc1	none
O=C(COc1ccccc1)NCc1csc(-c2ccccc2)n1	USP30 block 31
O=C(c1ccc2nc(C(F)(F)F)[nH]c2c1)N1CCN(c2ccccn2)CC1	none
CCn1cc2c(n1)c(=O)n(Cc1ccccc1)c(=O)n2CC(=O)NCc1ccc(C)cc1	USP30 block 90.4
c1ccc(CSc2ccc3nnc(-c4ccccn4)n3n2)cc1	USP30 block 35.7, USP28 block 33.5
CC1[C@@H]2[C@@H](C(=O)N3CCOCC3)C[C@H](CN1C(=O)CCN)N2Cc1ccccc1 (stereo not given in full)	none
O=C(Nc1ccc(Cl)cc1)c1noc2c1CCCC2	USP30 block 35
O=C(CSc1nccn1-c1ccc([N+](=O)[O-])cc1)NCc1ccc2c(c1)OCO2	none
NC(=O)c1cc(-c2csc(NNc3ccccc3)n2)ccc1O	none
COc1ccc(-c2cc3c(=O)n(CC(=O)Nc4ccc(Cl)cc4)ccn3n2)cc1	none
COC(=O)C1CCN(C(=O)CC[C@H]2CNC(=O)[C@@H]3[C@@H](CCN3C3CCCCC3)N2C)CC1	USP28 block 31
CCCCOc1cccc(C(=O)Nc2cccc3cccnc23)c1	none
CC(=O)c1ccc(N2CCN(C(=O)c3ccc(-c4noc(C)n4)cc3)CC2)cc1	none
Cc1ccc(Cn2c(CCNC(=O)c3ccc(Cl)cc3)nc3ccccc32)cc1	USP30 block 52.5
CS(=O)(=O)c1ccc2nc(NC(=O)Cn3ccc4ccc(F)cc43)sc2c1	none
Cc1ccc(Cn2c(=O)c3ncccc3n(CC(=O)NCc3ccc(F)cc3)c2=O)cc1	USP30 block 84.0, USP28 block 78.4
Fc1cccc(-c2nnc3ccc(SCc4ccccn4)nn23)c1	USP30 block 30.2
CCOc1ccc(CCNC(=O)C2CCCN(S(=O)(=O)N3CCC4(CC3)OCCO4)C2)cc1 (stereo not given)	none
CCOc1ccc2nc(NC(=O)C3CCN(S(=O)(=O)c4ccc5c(c4)CC(C)N5C(C)=O)CC3)sc2c1 (stereo not given)	USP30 block 50
O=C(NCCCN1CCOCC1)c1nc(-c2ccc3cc[nH]c3c2)no1	none
Cc1noc(-c2cccn(Cc3ccccc3C#N)c2=O)n1	none
COCCCn1c(C(=O)NCCc2ccccc2)cc2c(=O)n3cccc(C)c3nc21	none
CC1CCN(C(=O)CN2CCC3(CC2)CN(S(C)(=O)=O)Cc2ccccc2O3)CC1	none
O=C1OC2CC1N(C(=O)/C=C/c1ccc3c(c1)OCO3)C2 (stereo not given)	none
Cc1ccc(S(=O)(=O)N2CCC(c3cc4n(n3)CCCNC4=O)CC2)c(C)c1	none
N#Cc1ccc(/C=C/c2nc3ccccc3n2Cc2ccc(F)cc2)cc1	none
Cc1c(-c2nnc(-c3ccccc3Cl)o2)nnn1-c1ccccc1	USP30 block 81, USP28 block 35
COc1ccc(NC(=O)c2noc3c2CCCC3)c(OC)c1	none
Cc1cc(Cl)ccc1OC(C)C(=O)OCC(=O)Nc1ccc2[nH]c(=O)[nH]c2c1 (stereo not given)	none
COc1ccc(S(=O)(=O)N2CCCCC2)cc1N(C)S(=O)(=O)c1ccc(C)cc1	none
O=C1CN(C(=O)COC(=O)CCCN2C(=O)c3cccc4cccc(c34)C2=O)c2ccccc2N1	USP30 block 48.7, USP28 block 46.4
Cc1nc(-c2ccc(C(=O)NCc3ccc(F)cc3)cc2)cs1	none
O=C(COc1ccccc1)Nc1cnc(-c2cccnc2)nc1	none
COC(=O)c1cc2sccc2n1CC(=O)N(C)c1ccc(F)cc1	none
CC1CC(=O)c2cnc(NCC3CCCO3)nc2C1 (stereo not given)	none
O=[N+]([O-])c1c(Cl)cccc1-c1c[nH]cc1Cl	USP28 block 48
COC(=O)c1ccc(NC(=O)c2ccc(-n3nncc3C)cc2)cc1	none
COc1ccc(C(=O)Nc2cnc(N3CCCCCC3)nc2)cc1	USP28 block 44
COCCn1cnc2c(-c3ccccc3)cn(CC(=O)Nc3ccc4c(c3)OCO4)c2c1=O	none
O=C(Nc1ccc(N2CCN(Cc3ccccc3)C2=O)nc1)c1ccncc1	none
Cc1cc(NCCCC(=O)Nc2ccc(C)c(C)c2)n2nc(-c3cccnc3)nc2n1	none
Cc1cc(C)n2ncc(C(=O)NC(C)CCc3ccccc3)c2n1 (stereo not given)	none
COc1ccc(N(C)c2nc(-c3ccc(OC)c(OC)c3)no2)c(OC)c1	none
CC(C)=CCC/C(C)=C/Cc1c(O)cc2c(c1O)C(=O)OC2	USP28 block 74
c1ccc2oc(CN3CC[C@H](c4nnc(-c5ccncc5)o4)C3)cc2c1	none
O=C(Nc1nnc(C2CC2)s1)c1ccc2c(=O)n3c(nc2c1)CCCCC3	none
O=C1CN(C(=O)COC(=O)Cc2c(Cl)cccc2Cl)c2ccccc2N1	none
O=C(Cn1c(=O)n(CC(=O)NC2CCCC2)c(=O)c2ccccc21)Nc1ccc(F)cc1	USP30 block 70, USP28 block 42
Cc1ccc(C(=O)Nc2ccc3c(c2)C(=O)N(C)c2ccccc2O3)cc1C	USP28 block 54.8
Cn1ncc2c(NCc3ccccc3)nc(NCCO)nc21	none
CCCCN1CC(c2nc3ccccc3n2CCOc2ccccc2OC)CC1=O (stereo not given)	none
COc1cccc(CC(=O)NC2CCN(c3ccc(F)cc3)C2=O)c1 (stereo not given)	none
O=C(Oc1ccc2cc(Br)ccc2c1)c1ccncc1	USP30 block 35
Cc1nc(-c2cccc(NC(=O)c3ccccc3)c2)cs1	none
CCOC(=O)c1sc2ccccc2c1S(=O)(=O)Nc1ccc(F)cc1F	none
CN1CCN(C(=O)c2ccc3nnc(C4CN(c5ncccn5)CCN4C)n3c2)CC1 (stereo not given)	none
Cn1cc(-c2cnc(-c3cccnc3)nc2)cc1C(=O)N1CCCC1	none
CC(=O)Nc1ccc(S(=O)(=O)N2CCC(C(=O)Nc3ccc4cc[nH]c4c3)CC2)cc1	none
CC(=O)c1ccc(N2CCN(C(=O)c3[nH]nc4c3COc3ccccc3-4)CC2)cc1	none
O=C(Nc1ccc(Br)cc1F)c1ccc(S(=O)(=O)N2CCCC2)cc1	none
CCn1ccc2c(cc(C(=O)Nc3cccc(OC)c3)n2C)c1=O	USP28 block 83.0
O=S(=O)(c1ccc(F)cc1)N1CCCC1c1ccnc(Nc2cnccn2)n1 (stereo not given)	USP30 block 73, USP28 block 45
